HCV inhibitor: blocks hepatitis C virus; Huh7.5.1 HCVcc-Cre infection, luciferase reporter, 44 h; Potency, µM (series often up to 41.8 µM), for inactives: top-dose activity change, negative = inhibition, most hits filed as inhibitors; hit rate 3.4% among 340,000; AID 651820
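Infectious HCV cell culture screen: compound-treated cells (1,000/well, pre-plated 4 h) are infected with HCVcc-Cre at roughly 0.5 moi and grown 44 h. Infection is quantified by luciferase signal after 15 min substrate incubation at room temperature.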
AMA1 RON2 block: disrupts binding of P. falciparum AMA1 to RON2. Potency, µM (highest dose often 58.2 µM), without a hit: top-dose activity change, negative = inhibition, most hits filed as inhibitors. AID 720542. hit rate 0.2% among 360,000. AlphaScreen AMA1-biotinylated RON2 peptide binding;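 note: 0% = vehicle wells and -100% = peptide control; nearly all actives have a fitted effect of over 45% in size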
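AMA1 (3D7) with his tag at 25 nM final met compounds first, then biotinylated RON2 peptide at 25 nM; detection used donor plus acceptor beads, 10 µg/mL apiece, read by AlphaScreen after 30 min at room temperature.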
Pf growth 48h: inhibits P. falciparum growth in the first generation, 48 h. P. falciparum luciferase growth in erythrocytes, 48 h. Potency, µM (top dose mostly 28.7 µM), without a hit: at the highest dose activity change, negative = inhibition, hits mostly inhibitors. hit rate 5.9% among 310,000. AID 504832
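A one-generation exposure of luciferase-tagged malaria parasites in RPMI 1640/Albumax erythrocyte culture, 37 C and 5% CO2. Inhibition is inferred from decreased luminescence after adding detection reagent.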
Pf growth 96h: P. falciparum growth inhibition at 96 hours; P. falciparum luciferase reporter growth, 96 h; Potency, µM (top dose mostly 28.7 µM), for the others: at the top dose activity change, negative = inhibition, usual class: inhibitors; hit rate 6.9% among 320,000; AID 504834
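Delayed-death screen, second-generation endpoint: infected erythrocytes, 2% hematocrit, 0.05% parasitemia final; 96 hours at 37 C, 5% CO2; luciferase detection reagent; luminescence decrease equals reduced growth.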
Numbers without * were called inactive; u = inconclusive; x = not tested or not shown; ! = a repeat was not active; [ ] = remark or other dose. Rows were chosen to be rich in hits. Some 11% of all compounds tested hit in one or more screens of this group. Calls come from the whole dose curve; as a rule, active = well fitted curve in the direction sought with a large enough effect; inconclusive = small, poorly fitted or top-dose-only effect, or another doubt; inactive = no such curve, though single readings can be large; an effect the other way counts as inactive or inconclusive. Unless noted, % is set by controls: 0 for no effect and ±100 for the full control effect; potency is the fitted concentration of half-maximal effect.

SMILES	HCV inhibitor	AMA1 RON2 block	Pf growth 48h	Pf growth 96h
CC(=O)Nc1c(Br)cc2c(c1Br)C(=O)c1ccccc1-2	-25%	14%	x	x
Clc1ccc2c(c1)C(N1CCNCC1)Cc1ccccc1S2 (stereo unspecified)	u	-6%	10µM*	13µM*
COc1ccc(CCNC(=O)CSc2ccccc2)cc1OC	9%	-7%	-14%	-2%
Cc1ccc(NC(=O)CCSc2nc(C)cc(C)n2)cc1	-12%	3%	x	u
S=C(Nc1ccc(-c2nc3ccccc3[nH]2)cc1)Nc1cccnc1	u	31%	u	-55%
COC(=O)c1ccc(S(=O)(=O)c2ccc([N+](=O)[O-])cc2)cc1	-7%	-2%	27%	14%
COc1cccc(CN(C)C(=O)c2cccc(S(=O)(=O)N3CCN(c4ccc(F)cc4)CC3)c2)c1OC	u	-29%	10µM*	u
COc1ccc(C(=O)N/N=C/c2cc3ccccc3[nH]c2=S)cc1	-8%	35%	x	13µM*
CCOc1ccc(NC(=O)c2cc(OC)nc3ccccc23)cc1	u	23%	21%[0.00184 µM]	-26%
Oc1cc(NCc2ccc(Cl)cc2)cc2cccnc12	x	x	3.3µM*	u
Cc1cc(C)c(NC(=O)C2CCCN2C)c(C)c1 (stereo unspecified)	14%	18%	39%	8.3µM*
C=CCNC(=O)c1oc2ccc(S(=O)(=O)N3CCC4(CC3)OCCO4)cc2c1C	-10%	-1%	u	-23%
CC(C)CNC(=O)c1ccccc1NC(=O)CN(c1ccccc1)S(=O)(=O)N(C)C	-29%	5%	10µM*	-1%
CCC(C)NC(=O)c1ccccc1NC(=O)/C(=C/c1ccc(OC)cc1)c1ccccc1 (stereo unspecified)	20%	7%	u	12µM*
COc1ccc(NC2=NCC(C)S2)cc1 (stereo unspecified)	8%	4%	21%	45%
Nc1c(C(=O)NCCC2=CCCCC2)sc2ccc(S(=O)(=O)N3CCCCC3)cc12	-30%	19%	13µM*	u
COc1ccc(-c2c3c(=O)n(C)c(=O)n(C)c3cn2C2CCCCC2)cc1	25µM*	-19%	u	22%
COc1ccc([N+](=O)[O-])cc1/C=N/Nc1nc(N2CCCCC2)nc(N2CCCCC2)n1	20µM*	5%	u	11%
O=C1N(CCCl)c2ccc(Br)cc2C12OCCO2	-17%	15%	-5%	u
CCCCNC(=O)/C(C#N)=C/c1ccc(F)cc1F	-4%	-7%	-23%	11%
COc1ccccc1Oc1cc(C#N)c(C#N)cc1-n1nnc2ccccc21	u	11%	9.3µM*	2.3µM*
CN(C)CCNC(=O)c1ccc(-c2cnn(C)c2)c2ccoc12	x	-3%	x	x
CC1(C(=O)NS(=O)(=O)c2ccc(C#N)cc2)CCN1C(=O)C1(c2ccc(Cl)cc2)CC1 (stereo unspecified)	x	-2%	x	x
O=C(CN1CCCCCC1)Nc1cc(C(F)(F)F)ccc1Cl	-3%	-11%	6%	0%
COC(=O)c1ccc(NC(=O)C(=O)N2CCN(C(=S)Nc3ccccc3OC)CC2)cc1	-26%	4%[11.6 µM]	19%	u
SMILES	HCV inhibitor	AMA1 RON2 block	Pf growth 48h	Pf growth 96h
O=Nc1c(O)n(Cc2ccc(Cl)cc2Cl)c2ccccc12	2%	11%	u	8.3µM*
O=C1CC(N2CCN(S(=O)(=O)c3ccccc3F)CC2)C(=O)N1c1ccccc1Cl (stereo unspecified)	12%	-1%	u	8%
Cc1cc(C)n2c(NCc3ccccc3)c(-c3cc4ccccc4o3)nc2n1	x	4%	x	x
O=C1CCCN1C(=O)COc1ccccc1[N+](=O)[O-]	3%	-5%	0%	0%
COc1cccc(N2CCN(Cc3nc4ccccc4c(=O)[nH]3)CC2)c1	6%	-4%	-5%	x
O=C(CCOc1ccccc1)Nc1ccnn1C1CCN(Cc2ccc(O)cc2)CC1	-1%	-1%	9.3µM*	24%
C[N+](C)(CC#Cc1ccccc1)CC(=O)c1ccccc1	-1%	-5%	u	170%
CN(Cc1ccc(OC(F)F)cc1)C(=O)C1CCN(S(=O)(=O)c2ccc3c(c2)OCCO3)CC1	6.3µM*	9%	u	u
COc1ccc(C(=O)OC(C(=O)c2ccc(C)cc2)c2ccccc2)cc1 (stereo unspecified)	18%	10%	u	7%
Cn1c(-c2ccccc2[N+](=O)[O-])[n+](C)c2ccccc21	-5%	2%	10µM*	4.1µM*
O=C(Nc1ccc2c3c(cccc13)CC2)c1ccccc1	x	2%	x	x
CCCC(=O)Nc1ccc(S(=O)(=O)N2CCC(c3nc4ccccc4[nH]3)CC2)cc1	u	-7%	13µM*	5.2µM*
Cc1ccccc1Oc1cc(NC(=O)Cn2cnc([N+](=O)[O-])c2)cc([N+](=O)[O-])c1	u	-8%	10µM*	u
COc1cccc(-c2nnc(NC(=O)c3ccc(S(=O)(=O)N4CCOCC4)cc3)o2)c1	13µM*	177%	u	106%
C[C@H](NC(=O)c1nc[nH]c1C(=O)N[C@@H](C)C(=O)OCc1ccccc1)C(=O)OCc1ccccc1	22%	155%	31%	7%
C=CCn1c2ccccc2c2nnc(SCCN3CCCCC3)nc21	-26%	8%	u	10µM*
CN1C(C(=O)NCc2ccc(OC(F)(F)F)cc2)CC2Cn3c(nc4cc5ccccc5cc43)C21 (stereo unspecified)	u	4%	9%	-19%
COC(=O)c1ccccc1S(=O)(=O)NNC(=O)Nc1ccccc1	14%	-7%	-7%	-13%
CC(C)(C)NCC(O)(c1ccc(Cl)cc1)c1ccc(Cl)cc1	u	-16%	u	u
CC(C)[C@H](N)C(=O)OCCOCn1cnc2c(=O)[nH]c(N)nc21	0.5µM*!	11%	0%	u
CN1CCN(c2ccc(NC(=O)c3ccc(C(F)(F)F)cc3)cn2)CC1	11µM*	-2%	u	u
Cc1ccn2c(-c3csc(NCc4ccccc4)n3)c(C)nc2c1	10µM*	-28%	13µM*	8%
CCCCN(CC)Cc1ccc(CNC(=O)Nc2ccc(F)cc2)o1	11µM*	2%	x	u
CCCN(CC(=O)Nc1ccccc1C)C(=O)CCl	7.1µM*	3%	u	1.7µM*
COc1cc(C(=O)Nc2ccc(NC(=O)c3ccccc3)nc2)cc(OC)c1OC	u	-4%	5.2µM*	29%
O=C(NCc1ccc(Cl)cc1)c1ccc(S(=O)(=O)N2CCCCC2)cc1	-16%	6%	u	u
O=C(c1ccc(COc2ccccc2Cl)o1)N1CCN(Cc2ccc3c(c2)OCO3)CC1	u	-29%	u	-17%

Assay outcomes: PubChem BioAssay, National Center for Advancing Translational Sciences (NCATS)
